# Laboratory results taken from publication PMC11062922 (Nature Chemical Biology, 2023).
# Read-outs that look alike come from different tables or passages of the source.
# Columns and labels:
# Parameters in all cases: species or system human, MV4-11 + K-562 + COLO205 + SK-N-BE2 + OVCAR-8
# ADCK3 = details: read-out: apparent Kd, n = 1
# AKT3 = details: read-out: apparent Kd; compound concentrations: 100 nM and 1000 nM (sheet 'Samples'), CATDS: 0.236310491034597; n = 1
# CDK13 = details: read-out: apparent Kd; compound concentrations: 100 nM and 1000 nM (sheet 'Samples'), CATDS: 0.20413342280503199; n = 1
# NQO1 = details: read-out: apparent Kd; compound concentrations: 100 nM and 1000 nM (sheet 'Samples'), CATDS: 0.22110563940730901; n = 1
# DHCR24 = details: read-out: apparent Kd; compound concentrations:100 nM and 1000 nM (sheet 'Samples'); n = 1
# DJA1 = system: T1, DJA1; details: read-out: apparent Kd, n = 1
# T1 construct: gene DNAJA1
# ERBB3 = details: read-out: apparent Kd; compound concentrations:100 nM and 1000 nM (sheet 'Samples'); n = 1
# PI4KA = details: read-out: apparent Kd; compound concentrations:100 nM and 1000 nM (sheet 'Samples'); n = 1
# PI4KB = details: read-out: apparent Kd; compound concentrations:100 nM and 1000 nM (sheet 'Samples'); n = 1
# PIK3C2A = details: read-out: apparent Kd; compound concentrations:100 nM and 1000 nM (sheet 'Samples'); n = 1
# PIK3C2B = details: read-out: apparent Kd; compound concentrations:100 nM and 1000 nM (sheet 'Samples'); n = 1
# PIK3CA = details: read-out: apparent Kd; compound concentrations:100 nM and 1000 nM (sheet 'Samples'); n = 1
# PIK3CB = details: read-out: apparent Kd; compound concentrations:100 nM and 1000 nM (sheet 'Samples'); n = 1
# PIK3CD = details: read-out: apparent Kd; compound concentrations:100 nM and 1000 nM (sheet 'Samples'); n = 1
# PRKDC = details: read-out: apparent Kd; compound concentrations:100 nM and 1000 nM (sheet 'Samples'); n = 1
# ADCK1 = details: read-out: apparent Kd; compound concentrations: 100 nM and 1000 nM (sheet 'Samples'), CATDS: 7.5755485484616303E-2; n = 1
# CLK1 = details: read-out: apparent Kd; compound concentrations: 100 nM and 1000 nM (sheet 'Samples'), CATDS: 0.119172303588979; n = 1
# CLK2 = details: read-out: apparent Kd; compound concentrations: 100 nM and 1000 nM (sheet 'Samples'), CATDS: 0.34791334092069898; n = 1
# CLK4 = details: read-out: apparent Kd; compound concentrations: 100 nM and 1000 nM (sheet 'Samples'), CATDS: 0.107849742816713; n = 1
# MAPK14 = details: read-out: apparent Kd; compound concentrations: 100 nM and 1000 nM (sheet 'Samples'), CATDS: 9.4734585023085197E-2; n = 1
# NQO2 = details: read-out: apparent Kd; compound concentrations: 100 nM and 1000 nM (sheet 'Samples'), CATDS: 8.1973384609640695E-2; n = 1
# PIP4K2C = details: read-out: apparent Kd; compound concentrations: 100 nM and 1000 nM (sheet 'Samples'), CATDS: 7.6274821078241906E-2; n = 1
# STK16 = details: read-out: apparent Kd; compound concentrations: 100 nM and 1000 nM (sheet 'Samples'), CATDS: 8.9736368471695804E-2; n = 1
# TESK2 = details: read-out: apparent Kd; compound concentrations: 100 nM and 1000 nM (sheet 'Samples'), CATDS: 7.0727879355670806E-2; n = 1
# TGFBR2 = details: read-out: apparent Kd; compound concentrations: 100 nM and 1000 nM (sheet 'Samples'), CATDS: 7.2410579705908001E-2; n = 1
# BRAF = details: read-out: apparent Kd; compound concentrations: 100 nM and 1000 nM (sheet 'Samples'), CATDS: 0.639948734699749; n = 1
# MAP2K5 = details: read-out: apparent Kd; compound concentrations: 100 nM and 1000 nM (sheet 'Samples'), CATDS: 0.203043275988008; n = 1
# PTK6 = details: read-out: apparent Kd; compound concentrations: 100 nM and 1000 nM (sheet 'Samples'), CATDS: 0.17376653089903399; n = 1
# RIPK3 = details: read-out: apparent Kd; compound concentrations: 100 nM and 1000 nM (sheet 'Samples'), CATDS: 9.1073681697651607E-2; n = 1
# TESK1 = details: read-out: apparent Kd; compound concentrations: 100 nM and 1000 nM (sheet 'Samples'), CATDS: 9.2639666275084007E-2; n = 1
# ZAK = details: read-out: apparent Kd; compound concentrations: 100 nM and 1000 nM (sheet 'Samples'), CATDS: 0.21269926478279999; n = 1
# GSK3A = details: read-out: apparent Kd; compound concentrations: 100 nM and 1000 nM (sheet 'Samples'), CATDS: 0.39261135326021201; n = 1
# GSK3B = details: read-out: apparent Kd; compound concentrations: 100 nM and 1000 nM (sheet 'Samples'), CATDS: 0.34419414793352499; n = 1
# [1] = compound concentrations:100 nM and 1000 nM (sheet 'Samples')
# [2] = compound concentrations: 100 nM and 1000 nM (sheet 'Samples'), CATDS: 1
smiles,measurement,setting,value
Cc1ccc(C)c(NC(=O)NC2CCN(c3ccnc(Nc4ccc(F)cc4)n3)C2)c1 (stereo not shown) [GSK1379720A],potency estimated from few doses,"ADCK3; compound concentrations: 100 nM and 1000 nM (sheet 'Samples'), CATDS: 0.42611261301479197",388 nM
same,potency estimated from few doses,AKT3,1130 nM
same,potency estimated from few doses,CDK13,1630 nM
same,potency estimated from few doses,NQO1,1330 nM
Nc1nc(-c2ccc3c(N)n[nH]c3c2)cc(N2CCC[C@@H](C(=O)Nc3ccccc3)C2)n1.Nc1nc(-c2ccc3c(N)n[nH]c3c2)cc(N2CCC[C@@H](C(=O)Nc3ccccc3)C2)n1.O=C(O)C(F)(F)F.O=C(O)C(F)(F)F [GSK2288359A],potency estimated from few doses,ADCK3; [1],1100 nM
FC(F)(F)c1ccc(/C=C/c2cncnc2Nc2ccc3[nH]c(Cc4ccccc4)nc3c2)cc1 [GW709199X],potency estimated from few doses,ADCK3; [2],456 nM
CNC(=O)c1cncc(/C=C/c2ccccc2Cl)c1 [GW445017X],potency estimated from few doses,ADCK3; [2],747 nM
COc1ccc(-c2cc3c(C)nc(N)nc3n([C@H]3CC[C@H](OCCO)CC3)c2=O)cn1 [PFE-PKIS_29],potency estimated from few doses,ADCK3; [1],1460 nM
same,potency estimated from few doses,DHCR24,1750 nM
same,potency estimated from few doses,DJA1; [1],1960 nM
same,potency estimated from few doses,ERBB3,453 nM
same,potency estimated from few doses,PI4KA,61.5 nM
same,potency estimated from few doses,PI4KB,702 nM
same,potency estimated from few doses,PIK3C2A,999 nM
same,potency estimated from few doses,PIK3C2B,34.9 nM
same,potency estimated from few doses,PIK3CA,1.27 nM
same,potency estimated from few doses,PIK3CB,10.3 nM
same,potency estimated from few doses,PIK3CD,0.67 nM
same,potency estimated from few doses,PRKDC,817 nM
CCOc1ccc2c(-c3ccnc(Nc4cc(OC)cc(C(F)(F)F)c4)n3)cnn2n1 [GW807982X_KCGS],potency estimated from few doses,ADCK1,1800 nM
same,potency estimated from few doses,CLK1,672 nM
same,potency estimated from few doses,CLK2,132 nM
same,potency estimated from few doses,CLK4,811 nM
same,potency estimated from few doses,"DJA1; compound concentrations: 100 nM and 1000 nM (sheet 'Samples'), CATDS: 8.1274220944096601E-2",1500 nM
same,potency estimated from few doses,MAPK14,1050 nM
same,potency estimated from few doses,NQO2,1470 nM
same,potency estimated from few doses,PIP4K2C,1760 nM
same,potency estimated from few doses,STK16,1190 nM
same,potency estimated from few doses,TESK2,2180 nM
same,potency estimated from few doses,TGFBR2,2040 nM
CCCS(=O)(=O)Nc1ccc(F)c(-n2cc(-c3cncc(OC)c3)nn2)c1F [BI00865461],potency estimated from few doses,"ADCK3; compound concentrations: 100 nM and 1000 nM (sheet 'Samples'), CATDS: 9.7263378995511504E-2",1210 nM
same,potency estimated from few doses,BRAF,7.45 nM
same,potency estimated from few doses,MAP2K5,70.4 nM
same,potency estimated from few doses,PTK6,108 nM
same,potency estimated from few doses,RIPK3,1790 nM
same,potency estimated from few doses,TESK1,1610 nM
same,potency estimated from few doses,ZAK,62.5 nM
Cc1ccc(C)c(C2=C(c3cn(C)c4ccccc34)C(=O)NC2=O)c1 [RO0317699-000],potency estimated from few doses,"ADCK3; compound concentrations: 100 nM and 1000 nM (sheet 'Samples'), CATDS: 0.28187952548436401",629 nM
same,potency estimated from few doses,GSK3A,316 nM
same,potency estimated from few doses,GSK3B,404 nM
